# VDR inhibitor – inhibitors of human vitamin D receptor. P11473. VDR-SRC2-3 peptide fluorescence polarization, 2 h. Potency, µM, for inactives: max response, negative = inhibition, most hits filed as inhibitors. 400,000 compounds, 0.93% hits
# Target sequence (P11473 whole entry, looked up): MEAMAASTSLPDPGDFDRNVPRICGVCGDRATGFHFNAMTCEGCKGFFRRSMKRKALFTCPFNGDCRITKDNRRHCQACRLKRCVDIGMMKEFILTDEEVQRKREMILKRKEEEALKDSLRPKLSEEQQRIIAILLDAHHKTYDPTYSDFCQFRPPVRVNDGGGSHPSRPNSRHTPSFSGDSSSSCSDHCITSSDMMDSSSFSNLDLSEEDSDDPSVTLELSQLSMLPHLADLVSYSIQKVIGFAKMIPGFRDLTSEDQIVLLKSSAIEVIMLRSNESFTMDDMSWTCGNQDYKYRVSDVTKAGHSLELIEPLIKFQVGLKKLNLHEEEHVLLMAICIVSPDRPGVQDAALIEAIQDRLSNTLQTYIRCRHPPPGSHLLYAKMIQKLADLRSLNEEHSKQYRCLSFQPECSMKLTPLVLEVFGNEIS
#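 Fluorescence polarization assay of small-molecule disruption of VDR binding to coregulator peptide SRC2-3. Compounds and controls pin-transferred, then read after 2 h incubation at ambient room temperature.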
# GCN5L2 inh – blocks human GCN5L2 histone acetyltransferase; Potency, µM (doses to about 58.9 µM), for inactives: top-dose activity change, negative = inhibition, usual class: inhibitors; 390,000 compounds, 0.21% hits; GCN5L2 HAT assay, ThioGlo1 CoA-SH fluorescence
#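 Titration-based screen in which CoA formation is detected via maleimide probe ThioGlo1 (50uM) turning fluorescent on thiol reaction; substrates H3(1-25) 75uM and acetyl-CoA 70uM, GCN5L2 20nM, 20 min incubation at room temperature.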
# TDP1 block – inhibitors of human tyrosyl-DNA phosphodiesterase TDP1 | 350,000 compounds, 0.28% hits | recombinant TDP1, AlphaScreen DNA substrate cleavage | Potency, µM (series often up to 130 µM), for inactives: at the top dose activity change, negative = inhibition, most hits filed as inhibitors | Q9NUW8; further: nearly all actives have a fitted effect of over 40% in size
#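 Enzyme-compound mixtures sat 15 min at room temperature, followed by a 5 min reaction with 15 nM final substrate and 10 min with AlphaScreen beads. Recombinant human Tdp1 was used at 1 nM final.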
# TDP1 cell noCPT – qHTS for Inhibitors of human tyrosyl-DNA phosphodiesterase 1 (TDP1): qHTS in cells in absence of CPT; 420,000 compounds, 15% hits; DT40 Tdp1-/- hTDP1 cells, no CPT, ATP luminescence, 48 h; Potency, µM (doses to about 46.2 µM), without a hit: at the highest dose activity change, negative = growth inhibition, hits mostly inhibitors; further: nearly all actives have a fitted effect of over 55% in size
#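 Readout: luminescence from CellTiter-Glo after 30 min in the dark at RT. Cells: DT40 Tdp1-/- with stable hTDP1, 400/well. Exposure: compounds alone, ≥48 hr, 37 °C.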
# PLK1 PBD block – blocks phosphopeptide binding to human PLK1 polo-box domain; P53350; 360,000 compounds, 2.8% hits; Plk1 PBD binding of FITC phosphopeptide, fluorescence polarization; Potency, µM, without a hit: max response, negative = inhibition, hits mostly inhibitors; further: series mostly up to about 57 µM; nearly all actives have a fitted effect of over 65% in size
# TDP1 cell CPT – DT40-hTDP1 cell growth loss with CPT; chicken DT40 Tdp1-/-;hTDP1 cells + 20 nM CPT, ATP luminescence, 48 h; Potency, µM (top dose mostly 46.2 µM), inactives show top-dose activity change, negative = growth inhibition, actives largely listed as inhibitors; 420,000 compounds, 12% hits; further: nearly all actives have a fitted effect of over 55% in size
#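 Cell growth measured by CellTiter-Glo luminescence after a minimum 48 h, 37 C compound exposure with 20 nM CPT in Tdp1-knockout DT40 cells stably expressing hTDP1, seeded 400/well; qHTS titration format.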
# The depositor's hits bear a star; ? = inconclusive; nt = no result shown; [ ] = another dose, or the depositor's remark. Only some compounds are listed: those with a hit (about 18% of all), similar ones and a draw of the others. The call rests on the fitted dose curve; in most records, active means well fitted curve in the direction sought with a large enough effect; inconclusive means small, poorly fitted or top-dose-only effect, or another doubt; inactive means no such curve, though single readings can be large; an effect the other way counts as inactive or inconclusive. On the % scale 0 is the no-effect control and ±100 the full control effect; potency means the concentration at half of the fitted maximal effect.
SMILES,VDR inhibitor,GCN5L2 inh,TDP1 block,TDP1 cell noCPT,PLK1 PBD block,TDP1 cell CPT
COCCOC(=O)c1c(C)n(S(=O)(=O)c2ccc(C)cc2)c2ccc(NS(=O)(=O)c3ccc(C)cc3)cc12,-10%,-2%,nt,?,nt,?
COc1ccc2c(c1)OCC(Cc1ccc(OC)c(OC)c1)C2=O (centres undefined),-4%,-23%,-4%[56.1 µM],13µM*,nt,?
COc1cc(CNc2ncnc3ccc(-c4c(C)noc4C)cc23)cc(OC)c1OC,nt,nt,9%,nt,nt,nt
COc1ccc(CNC(=O)CSc2nnc(C)c3c(C)n(-c4ccccc4)nc23)c(OC)c1,-2%,-12%,11%,?,nt,?
CCN(CC)CCSc1nnc2c3ccccc3n(CCc3ccccc3)c2n1,-11%,-4%,nt,?,-14%,?
C=C(CO)C1Cc2c(ccc3c2OC2COc4cc(OC)c(OC)cc4C2C3=O)O1 (centres undefined),nt,nt,19%,0.24µM*,nt,0.3µM*
O=C1OC[C@@H]2CCCN2C(=O)[C@H](CC(=O)N(CCO)Cc2ccccc2)C/C=C\C[C@H]1Cc1ccc(F)cc1,11%,-4%,0%,?,1%,?
Cc1ccc(NC(=O)c2ccc(OCc3c(C)noc3C)cc2)c(C)c1,12%,-4%,0%,-19%,4%,?
Cc1ccc(S(=O)(=O)N(CC(=O)N=Nc2c(O)[nH]c3ccccc23)c2ccc(C)c(C)c2)cc1,-3%,-9%,11%,21µM*,-14%,18µM*
O=C(COc1cccc(C(F)(F)F)c1)Nc1ccc(S(=O)(=O)N2CCCC2)cc1,-6%,-7%,7%,?,-8%,23µM*
O=C(Nc1ccc2oc(-c3cccc(Cl)c3Cl)nc2c1)c1cccc(Br)c1,3%,-12%,-4%[12.3 µM],?,nt,13µM*
Brc1cc2ccccc2[n+](Cc2ccccc2)c1,-8%,-4%,0%,12µM*,-1%,?
Cc1ccc(CN2CCN(C3CCN(C(=O)c4ccc(C)cc4)CC3)C(=O)C2=O)cc1,1%,6%,3%,3%,nt,11%
CCc1ccccc1N(C)C(=O)Cc1c(C(=O)O)c(C)cn1C,8%,-5%,1%,-12%,nt,0%
CC1(C(=O)Nc2ccc3c(c2)OCCO3)CCN1C(=O)c1ccco1 (centres undefined),nt,nt,nt,-11%,-6%,-42%
CCCCn1nnnc1C(CC)N1CCN(C/C=C/c2ccccc2)CC1 (centres undefined),nt,nt,nt,?,-16%,?
CN(C)CCN1CCN(C2CN(Cc3cn(Cc4cccc(C(F)(F)F)c4)nn3)S(=O)(=O)C2)CC1 (centres undefined),nt,nt,nt,-13%,-5%,-12%
CC1CCCN(C(=O)c2ccc(-c3ccccc3Cl)o2)C1 (centres undefined),5%,-14%,0%[0.505 µM],?,1%,12µM*
CC1CCN(C(=O)CN2c3ccc(Br)cc3-c3ccccc3S2(=O)=O)CC1,23%,-7%,5%,21µM*,nt,13µM*
COC(=O)N1C(=O)[C@@](Cc2ccccc2)(c2ccccc2)N1C(=O)OC,?,2%,nt,18µM*,30µM*,?
COc1ccc(Nc2ncnc3sc(-c4ccccc4)cc23)cc1OC,-7%,-9%,7%,?,9%,?
CCOc1ccccc1N1CCN(C(=O)C2=CC=CN3CCS(=O)(=O)N=C23)CC1,8%,-1%,-4%,?,-15%,-4%
COc1ccc(C(=O)C[n+]2cccc3cc(Cl)ccc32)cc1,nt,nt,nt,16µM*,nt,?
Cc1ccccc1N1CCN(C(=O)C2CCC(=O)N(C3CCCC3)C2)CC1 (centres undefined),-11%,-3%,3%,6%,-19%,-10%
CSc1nc(N)nc(SCC(=O)Nc2ccc(Cl)cc2)c1C#N,11%,-11%,3%,21µM*,-11%,?
SMILES,VDR inhibitor,GCN5L2 inh,TDP1 block,TDP1 cell noCPT,PLK1 PBD block,TDP1 cell CPT
Cc1ccc(Sc2nc(-c3ccccc3)nnc2C(F)(F)F)cc1,4%,-1%,-1%,21µM*,-3%,21µM*
CCn1ccc2cc(S(=O)(=O)N3CCCN(C(=O)Nc4ccc(C)c(F)c4)CC3)ccc21,3%,-2%,2%,nt,nt,nt
Cc1ccc2c(=O)cc(C(=O)Nc3c(C(=O)c4ccccc4)oc4ccccc34)oc2c1C,17%,-3%,2%,-11%,nt,-9%
CCCCCCCCCCCCCC[C@@H](O)[C@@H](O)[C@H](CO)NC(C)=O,-9%,-20%,9%,nt,nt,nt
Cc1ccc(C)c(Nc2nc3c(S(=O)(=O)c4ccc(C(C)C)cc4)nnn3c3ccsc23)c1,9%,-15%,3%,21µM*,nt,15µM*
O=C(Nc1nc(-c2ccccn2)cs1)c1ccc(Cl)s1,-4%,-25%,10%,0.92µM*,-5%,1µM*
Cn1cc(C(=O)O)c(=O)c2cc(S(=O)(=O)N3CCOCC3)ccc21,0%,-12%,-3%,23µM*,nt,16µM*
CC(C)C1C(=O)N(Cc2cn(CCC3OCCO3)nn2)CCS(=O)(=O)N1Cc1ccc(-c2ccncc2)cc1 (centres undefined),nt,nt,nt,-28%,-9%,-27%
O=C(NCCCNC(=O)c1ccc(-c2cccc(Cl)c2)o1)c1cnccn1,-2%,-3%,nt,?,-21%,-15%
O=C(c1cn(-c2ccccc2)nc1-c1cccnc1)N1CCCC(C(F)(F)F)C1 (centres undefined),-11%,-19%,nt,?,0%,-8%
COc1ccc(-n2c(-c3ccc(C(C)(C)C)cc3)n[nH]c2=S)c(OC)c1,nt,nt,nt,23µM*,-7%,16µM*
CCOc1ccc(-c2nc(C#N)c(N3CCCCCC3)o2)cc1,-14%,-7%,9%,?,-13%,21µM*
CN(C)CCNc1ncnc2c1ncn2[C@H]1CN(Cc2ccc3c(c2)OCO3)C[C@@H](CO)O1,nt,nt,nt,-26%,-2%,-29%
CCN=c1sc(C(=O)NCCc2ccccc2)cc(=O)n1CC,?,-5%,2%,18µM*,-17%,?
COc1ccc(C2Nc3ccccc3C(=O)N2c2ccccc2)cc1COc1ccc(NC(C)=O)cc1 (centres undefined),-14%,nt,3%,?,nt,?
